NSD2 HMT inh: NSD2 histone methyltransferase inhibitors, primary screen, biochemical, AlphaScreen, single concentration, set 2; NSD2 peptide methylation, 120 min; inhibition, % at 12.5 µM; 310,000 tested, 0.54% active; in the data active means inhibition above about 50%
Target sequence (O96028 whole entry, looked up): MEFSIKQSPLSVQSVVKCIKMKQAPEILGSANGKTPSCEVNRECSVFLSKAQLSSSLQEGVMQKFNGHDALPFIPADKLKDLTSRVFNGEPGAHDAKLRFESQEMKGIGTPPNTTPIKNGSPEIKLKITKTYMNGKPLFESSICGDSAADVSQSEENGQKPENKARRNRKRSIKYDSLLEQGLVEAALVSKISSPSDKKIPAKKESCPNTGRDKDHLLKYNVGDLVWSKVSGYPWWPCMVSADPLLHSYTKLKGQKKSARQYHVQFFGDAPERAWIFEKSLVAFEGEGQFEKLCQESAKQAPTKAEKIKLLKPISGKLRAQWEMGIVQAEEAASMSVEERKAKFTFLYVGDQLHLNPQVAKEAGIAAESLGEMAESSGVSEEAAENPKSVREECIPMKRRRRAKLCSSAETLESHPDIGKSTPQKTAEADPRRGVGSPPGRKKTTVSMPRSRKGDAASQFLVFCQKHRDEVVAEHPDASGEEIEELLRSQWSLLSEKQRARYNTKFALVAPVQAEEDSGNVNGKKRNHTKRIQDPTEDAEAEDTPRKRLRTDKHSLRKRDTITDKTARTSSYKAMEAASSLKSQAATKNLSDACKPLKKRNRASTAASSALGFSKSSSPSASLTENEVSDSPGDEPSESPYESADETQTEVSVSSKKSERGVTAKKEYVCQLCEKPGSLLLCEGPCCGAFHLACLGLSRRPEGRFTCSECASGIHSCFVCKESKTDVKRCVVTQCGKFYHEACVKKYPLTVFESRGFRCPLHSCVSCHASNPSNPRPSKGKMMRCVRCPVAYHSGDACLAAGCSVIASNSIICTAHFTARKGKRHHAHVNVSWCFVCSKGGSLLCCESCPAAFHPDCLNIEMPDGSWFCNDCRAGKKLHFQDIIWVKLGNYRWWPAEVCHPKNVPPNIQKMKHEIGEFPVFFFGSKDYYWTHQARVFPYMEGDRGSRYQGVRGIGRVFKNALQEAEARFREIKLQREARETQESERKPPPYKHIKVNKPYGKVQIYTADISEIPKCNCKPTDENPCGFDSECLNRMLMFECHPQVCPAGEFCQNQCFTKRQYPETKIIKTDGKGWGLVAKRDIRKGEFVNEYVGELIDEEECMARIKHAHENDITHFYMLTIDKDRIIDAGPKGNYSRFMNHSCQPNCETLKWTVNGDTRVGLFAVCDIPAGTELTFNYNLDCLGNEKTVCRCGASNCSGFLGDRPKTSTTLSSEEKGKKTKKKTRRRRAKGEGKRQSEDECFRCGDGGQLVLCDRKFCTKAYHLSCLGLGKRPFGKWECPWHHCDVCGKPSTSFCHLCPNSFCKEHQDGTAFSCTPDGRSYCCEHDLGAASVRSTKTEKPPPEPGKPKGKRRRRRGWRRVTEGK
miR-122 sensor: miR-122 Renilla sensor signal increase in Huh7, primary screen, miR-122 inhibitor project, cell-based, single point, plate reader; Huh7 miR-122 Renilla luciferase sensor, 48 h; neutral wells = 0, positive control = 100; activation (reporter increase), % at 12.5 µM; 340,000 tested, 0.3% active; AID 602342, 2012;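 active means mean replicate activation score at least 90 and every replicate individually at or above 90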;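 further: higher luciferase means less miR-122 activity so hits act as miR-122 inhibitors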
PglD DTNB: C. jejuni PglD acetyltransferase inhibitors, primary screen, biochemical, DTNB colorimetric, single point. UDP-N-acetylbacillosamine N-acetyltransferase PglD (Campylobacter jejuni). purified PglD enzyme, DTNB colorimetric CoA detection. inhibition, % at 12.5 µM. 360,000 tested, 0.098% active; in the data active means inhibition above about 16%, passing the limit was not always enough
Statin myotox sup: suppressors of statin myotoxicity in C2C12 myotubes, primary screen, cell-based, single point, plate reader; AID 602340, 2012; C2C12 myotubes + simvastatin, ATP luminescence, 48 h; scaled: DMSO 0, geranylgeraniol control 100; rescue of ATP level, % at 7.49 µM; 330,000 tested, 0.78% active;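 active means mean ATP rescue above about 67%, or every replicate alone reaching that limit, limit read from the data, passing the limit was not always enough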;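 further: myotubes were challenged with 10 µM simvastatin during compound exposure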
Alpha artifact: AlphaScreen signal interference with preloaded methylated product, dose response, artefact control for NSD2 inhibitor project, biochemical, cherry-picked samples; shares compounds with NSD2 HMT inh; AlphaScreen artifact counterscreen, preloaded methylated H4 peptide; AC35, µM (titrated, usually from 10 µM), inactives show at the top dose activity change, negative = signal loss; 1,500 tested, 9.4% active; call rule not given here
Active calls of the source: *; [ ] = another dose, or the depositor's remark. This is a sample that favours compounds with a hit; in the whole collection about 1.2% have one here.

How did C#CCOCCOCCOCCNc1nc(N2CCN(C(=O)CCCCCCCCCCNC(=O)[C@H]([C@@H](C)CC)n3cc(CCCCCN)nn3)CC2)nc(N2CCN(C(=O)CCCCCCCCCCNC(=O)[C@H](CO)n3cc(CCCCCN)nn3)CC2)n1 do in these assays?
PglD DTNB: 5; Statin myotox sup: -38

Results for [O-][n+]1cccc2c(Br)cc(Br)c(O)c21 ?
NSD2 HMT inh: 61*; miR-122 sensor: 1; PglD DTNB: 2; Statin myotox sup: 3; Alpha artifact: -5%

Results for C/C(=N\O)C(C)Oc1ccc(Cl)cc1 (configuration not stated) ?
NSD2 HMT inh: 65*; Alpha artifact: 2%

How did CC(C)NC(=O)Nc1ccc2c(c1)C(=O)N(C)[C@H]1CC[C@H](CC(=O)Nc3ccc(F)cc3)O[C@@H]1CO2 do in these assays?
miR-122 sensor: -2[16.7 µM]; PglD DTNB: -3; Statin myotox sup: -8

Results for Cn1cc(-c2ccccc2C(N)=O)c(=O)c2ccccc21 ?
NSD2 HMT inh: 56*; miR-122 sensor: 0; PglD DTNB: -2; Statin myotox sup: 7; Alpha artifact: -1%

Results for COCCN(C(=O)CCC(=O)Nc1ccccn1)C(C(=O)NC(C)C)c1ccc(C)cc1 (configuration not stated) ?
NSD2 HMT inh: 60*; miR-122 sensor: -4; PglD DTNB: 7; Statin myotox sup: -59; Alpha artifact: -5%

Results for C[C@@H]1CN([C@H](C)CO)C(=O)c2cc(NC(=O)Nc3ccc(F)cc3)ccc2O[C@H]1CN(C)Cc1ccc(C(=O)O)cc1 ?
miR-122 sensor: 32[16.7 µM]; PglD DTNB: 3; Statin myotox sup: 4

How did CCCC1Nc2ccc(C(=O)O)cc2C2C=CCC12 (configuration not stated) do in these assays?
NSD2 HMT inh: 92*; miR-122 sensor: -8; PglD DTNB: 2; Alpha artifact: -1%

Results for CO[C@@H]1CN(C)C(=O)c2cc(NC(=O)Nc3c(C)noc3C)ccc2OC[C@@H](C)N(C)C[C@H]1C ?
Statin myotox sup: -15

Results for COc1ccc(-c2ccc3c(c2)O[C@H](CN(C)C)[C@@H](C)CN([C@@H](C)CO)S3(=O)=O)cc1 ?
miR-122 sensor: 30[16.7 µM]; PglD DTNB: -3; Statin myotox sup: 2

Results for Oc1ccc(-c2csc(Nc3cccc4ccccc34)n2)cc1O ?
NSD2 HMT inh: 51*; PglD DTNB: 0; Statin myotox sup: -19; Alpha artifact: -17%

How did CN1C(=O)C(CCC(=O)O)NC1=S (configuration not stated) do in these assays?
NSD2 HMT inh: 77*; PglD DTNB: -3; Alpha artifact: -1%

What do the screens show for `N#CC(C#N)=Cc1cccn1-c1ccc(C(=O)O)cc1`?
NSD2 HMT inh: 100*; Alpha artifact: -8%

What do the screens show for `CN1c2cccc3cccc(c23)N(C)C1(C)C`?
NSD2 HMT inh: 95*; miR-122 sensor: 0; PglD DTNB: 1; Statin myotox sup: 13; Alpha artifact: -5%

Results for Cn1c(-c2ccco2)n[nH]c1=S ?
NSD2 HMT inh: -7

What do the screens show for `O=C(O)c1cccc(-n2cccc2/C=N/O)c1`?
NSD2 HMT inh: 52*; miR-122 sensor: 11; PglD DTNB: -1; Alpha artifact: -10%

How did O=c1cc(OCc2ccccc2)cc[nH]1 do in these assays?
NSD2 HMT inh: 82*; PglD DTNB: 4; Statin myotox sup: -1; Alpha artifact: 1%

Results for O=C(C/C=N/OCc1ccc(Cl)cc1)c1cnc(-c2ccccc2)s1 ?
NSD2 HMT inh: -1; miR-122 sensor: 2; PglD DTNB: 5; Statin myotox sup: -2

What do the screens show for `CC1(C)Cc2c(c(-c3ccco3)[nH]c(=O)c2C#N)CO1`?
NSD2 HMT inh: 58*; miR-122 sensor: 1; PglD DTNB: -2; Statin myotox sup: -1; Alpha artifact: 0%

Results for CCNC(=O)C[C@@H]1CC[C@H]2[C@@H](COc3ccc(NC(=O)C4CCOCC4)cc3C(=O)N2C)O1 ?
miR-122 sensor: -4[16.7 µM]; PglD DTNB: 6; Statin myotox sup: 14
